system: Bacillus 1 (Bacillus foraminis); test: relative growth (AUC of 72 h growth curve relative to DMSO control, dAUC) (ratio); higher = more growth (less inhibition), active = hit call of the paper; details: 20 µM
Protocol: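 Environmental bacterial isolates (Iceland stream sediment and Silwood Park soil) and whole stream-sediment communities were grown in LB from a 1:100 dilution with each pesticide at 20 µM (1% DMSO). A600 was read hourly for 72 h and the area under a spline-fitted growth curve (AUC) was computed. dAUC is the mean AUC of 3 biological replicates divided by the mean AUC of the DMSO controls. Significance was tested by Dunnett's test against the DMSO control.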

Row | Compound | relative growth
1 | CSc1nc(NC(C)C)nc(NC(C)C)n1 | 0.945 (inactive)
2 | N#Cc1sc2c(=O)c3ccccc3c(=O)c=2sc1C#N | 0.97 (inactive)
3 | CCOc1ccc(C(C)(C)COCc2cccc(Oc3ccccc3)c2)cc1 | 0.954 (inactive)
4 | CCC(C)c1ccccc1OC(=O)NC (configuration not stated) | 1.07 (inactive)
5 | Cc1cc(C2CC2)nc(Nc2ccccc2)n1 | 0.911 (inactive)
6 | CC(C)CC(C)c1sccc1NC(=O)c1cn(C)nc1C(F)(F)F (configuration not stated) | 0.959 (inactive)
7 | CNC(=O)/C=C(\C)OP(=O)(OC)OC | 0.96 (inactive)
8 | CCOC(=O)CC(SP(=S)(OC)OC)C(=O)OCC (configuration not stated) | 1.05 (inactive)
9 | CCc1cccc(C)c1N(C(=O)CCl)[C@@H](C)COC | 1.06 (inactive)
10 | O=[N+]([O-])/N=C1\NCCN1Cc1ccc(Cl)nc1 | 1.06 (inactive)
11 | CC(C)(C)[C@@H](O)[C@H](Oc1ccc(Cl)cc1)n1cncn1 | 1.03 (inactive)
12 | CN(C)C(CSS(=O)(=O)O)CSS(=O)(=O)O | 1.07 (inactive)
13 | COC(=O)N(C(=O)N1CO[C@@]2(C(=O)OC)Cc3cc(Cl)ccc3C2=N1)c1ccc(OC(F)(F)F)cc1 | 1 (inactive)
14 | COP(=O)(NC(C)=O)SC (configuration not stated) | 1.02 (inactive)
15 | O=C(NC(=O)c1c(F)cccc1F)Nc1ccc(Cl)cc1 | 1.05 (inactive)
16 | COc1cccc(C(=O)NN(C(=O)c2cc(C)cc(C)c2)C(C)(C)C)c1C | 0.966 (inactive)
17 | COCc1cnc(C2=NC(C)(C(C)C)C(=O)N2)c(C(=O)O)c1 (configuration not stated) | 0.985 (inactive)
18 | O=C(O)c1nc(Cl)ccc1Cl | 0.984 (inactive)
19 | CO/N=C(/C(=O)OC)c1ccccc1CO/N=C(\C)c1cccc(C(F)(F)F)c1 | 0.972 (inactive)
20 | CC(C)OC(=O)Nc1cccc(Cl)c1 | 1.15 (inactive)
21 | COC(=O)Nc1nc2ccccc2[nH]1 | 1.1 (inactive)
22 | O=C(NC(=O)c1c(F)cccc1F)Nc1ccc(OC(F)(F)C(F)OC(F)(F)F)c(Cl)c1 (configuration not stated) | 0.942 (inactive)
23 | CCCCCCCCCCCCNC(=N)N | 0.691 (active)
24 | CNC(=O)ON=C(C)SC | 0.996 (inactive)
25 | CCC(=O)Nc1ccc(Cl)c(Cl)c1 | 0.957 (inactive)
26 | CC1(C)[C@H](C(=O)O[C@H](C#N)c2cccc(Oc3ccccc3)c2)[C@@H]1C=C(Br)Br | 1.1 (inactive)
27 | C[N+](C)(C)CCCl | 0.969 (inactive)

Reference: the supplement of paper PMC12067926
